Counter-ions that a name gives are not always drawn.
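Note: flow cytometry read-out as median GFP intensity of gated cells, compounds added 30 min before Hh-conditioned or mock medium, mock-treated cells serving as unstimulated baseline.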

In the experiment the test system is Drosophila S2 cl14 SmoIP sensor cells. As to the kind of experiment: normalized SmoIP GFP fluorescence (untreated unstimulated = 0%, untreated Hh-stimulated = 100%); higher = more Smo activation sensor fluorescence. Conditions: stimulation: Hh conditioned medium (+Hh); compound concentration: 2 uM; 24 h.
`CC(C)c1nc(CN(C)C(=O)N[C@@H](CCN2CCOCC2)C(=O)N[C@H](CC[C@H](Cc2ccccc2)NC(=O)OCc2cncs2)Cc2ccccc2)cs1` [cobicistat-gs-9350]: the “normalized SmoIP GFP fluorescence” value came to 113%.

In the case of `COc1ccccc1Oc1c(NS(=O)(=O)c2ccc(C(C)(C)C)cc2)nc(-c2ncccn2)nc1OCCO` [bosentan-hydrate], the “normalized SmoIP GFP fluorescence” value was determined as 109%.

`COc1cc2ncnc(Nc3ccc(F)c(Cl)c3)c2cc1OCCCN1CCOCC1` [Gefitinib]: the “normalized SmoIP GFP fluorescence” value was 116%.

For `Cn1c(=O)c2[nH]cnc2n(C)c1=O` [Aminophylline(Truphylline)], the “normalized SmoIP GFP fluorescence” value was 98.8%.

`O=C(NC[C@H](O)CO)c1ccncc1Nc1ccc(I)cc1F`: the “normalized SmoIP GFP fluorescence” value was 182%.

Regarding `C=CCc1ccc(O)c(-c2ccc(O)c(CC=C)c2)c1` [Honokiol], the “normalized SmoIP GFP fluorescence” value worked out at 104%.

For the compound `CCOC(=O)CCNc1cc(N2CCc3ccccc3CC2)nc(-c2ccccn2)n1`, the “normalized SmoIP GFP fluorescence” value stood at 116%.

As for `CCNC(=O)[C@H]1O[C@@H](n2cnc3c(N)nc(NCCc4ccc(CCC(=O)O)cc4)nc32)[C@H](O)[C@@H]1O`, the “normalized SmoIP GFP fluorescence” value is 148%.

For the compound `Cc1csc(-c2nnc(Nc3ccc(Oc4ncccc4-c4ccnc(N)n4)cc3)c3ccccc23)c1`, the “normalized SmoIP GFP fluorescence” value worked out at 102%.

`Nc1ncnc2c1c(-c1cccc(OCc3ccccc3)c1)cn2C1CC(CN2CCCC2)C1` (centres undefined): the “normalized SmoIP GFP fluorescence” value came to 117%.

As to `CC1(C)CC(=O)c2c(C(F)(F)F)nn(-c3ccc(C(N)=O)c(N[C@H]4CC[C@H](O)CC4)c3)c2C1`, the “normalized SmoIP GFP fluorescence” value is 178%.

As for `CNC(=O)c1cc(Oc2ccc(NC(=O)Nc3ccc(Cl)c(C(F)(F)F)c3)c(F)c2)ccn1`, the “normalized SmoIP GFP fluorescence” value worked out at 100%.

Regarding `COc1ccc(CNC(=O)Nc2ncc([N+](=O)[O-])s2)cc1`, the “normalized SmoIP GFP fluorescence” value stood at 111%.

Consider `CC(C)c1nc(CN(C)C(=O)N[C@H](C(=O)N[C@@H](Cc2ccccc2)C[C@H](O)[C@H](Cc2ccccc2)NC(=O)OCc2cncs2)C(C)C)cs1` [Ritonavir], for which the “normalized SmoIP GFP fluorescence” value turned out to be 109%.

Turning to `Cc1cnc(-c2cnc(NCCNc3ccc(C#N)cn3)nc2-c2ccc(Cl)cc2Cl)[nH]1`, the “normalized SmoIP GFP fluorescence” value was determined as 118%.

As to `C#C[C@]1(OC(C)=O)CC[C@H]2[C@@H]3CCC4=C[C@@H](OC(C)=O)CC[C@@H]4[C@H]3CC[C@@]21C` [ethynodiol-diacetate], the “normalized SmoIP GFP fluorescence” value turned out to be 100%.

As for `Cc1cc(O)c2c(c1)C(=O)c1cccc(O)c1C2=O` [Chrysophanic-acid-Chrysophanol], the “normalized SmoIP GFP fluorescence” value was 133%.

Turning to `CN(c1ncccc1CNc1nc(Nc2ccc3c(c2)CC(=O)N3)ncc1C(F)(F)F)S(C)(=O)=O`, the “normalized SmoIP GFP fluorescence” value was 196%.

For the compound `COc1cc([C@@H]2c3cc4c(cc3[C@@H](O[C@@H]3O[C@@H]5CO[C@@H](C)O[C@H]5[C@H](O)[C@H]3O)[C@H]3COC(=O)[C@H]23)OCO4)cc(OC)c1OP(=O)(O)O` [Etopophos], the “normalized SmoIP GFP fluorescence” value came out at 178%.

In the case of `O=C(NC[C@H]1CN(c2ccc(N3CCOCC3=O)cc2)C(=O)O1)c1ccc(Cl)s1` [Rivaroxaban], the “normalized SmoIP GFP fluorescence” value worked out at 103%.

With `N#Cc1cc(CN2CCC(Nc3ncnc4sc(Cl)cc34)CC2)ccc1F`, the “normalized SmoIP GFP fluorescence” value stood at 129%.

As to `CN(C)Cc1ccc(-c2nc3cccc4c3n2CCNC4=O)cc1`, the “normalized SmoIP GFP fluorescence” value was 120%.

Consider `COc1cc(NC(=O)c2ccc(-c3ccc(Cl)cc3)o2)cc(OC)c1`, for which the “normalized SmoIP GFP fluorescence” value worked out at 115%.

Take `COc1ccc(-c2ccc3c(N4CCOC[C@@H]4C)nc(N4CCOC[C@@H]4C)nc3n2)cc1CO`: the “normalized SmoIP GFP fluorescence” value turned out to be 61.4%.

Take `COc1cc2nccc(Oc3ccc(NC(=O)NC4CC4)c(Cl)c3)c2cc1C(N)=O`: the “normalized SmoIP GFP fluorescence” value turned out to be 99.3%.

`Cc1ccc(Sc2ccccc2N2CCNCC2)c(C)c1`: the “normalized SmoIP GFP fluorescence” value was found to be 169%.

As for `C[C@@H](c1ncncc1F)[C@](O)(Cn1cncn1)c1ccc(F)cc1F` [Voriconazole], the “normalized SmoIP GFP fluorescence” value amounted to 101%.

For `CNC(=O)c1cc(Oc2ccc(NC(=O)Nc3ccc(Cl)c(C(F)(F)F)c3)cc2)ccn1` [sorafenib], the “normalized SmoIP GFP fluorescence” value is 107%.

For `COc1ccc(C2CNC(=O)C2)cc1OC1CCCC1` (centres undefined) [Rolipram], the “normalized SmoIP GFP fluorescence” value was 92.5%.

`CO[C@H]1C[C@@H]2CC[C@@H](C)[C@@](O)(O2)C(=O)C(=O)N2CCCC[C@H]2C(=O)O[C@H]([C@H](C)C[C@@H]2CC[C@@H](OCCO)[C@H](OC)C2)CC(=O)[C@H](C)/C=C(\C)[C@@H](O)[C@@H](OC)C(=O)[C@H](C)C[C@H](C)/C=C/C=C/C=C/1C` [Everolimus(RAD001)]: the “normalized SmoIP GFP fluorescence” value was 32.9%.

In the case of `C[C@H](Nc1ncnc2nc[nH]c12)c1cc2cccc(Cl)c2c(=O)n1-c1ccccc1`, the “normalized SmoIP GFP fluorescence” value was found to be 98%.

On to `Cn1c(N2CCCCS2(=O)=O)nc(C(=O)NCc2ccc(F)cc2)c(O)c1=O`, for which the “normalized SmoIP GFP fluorescence” value was found to be 99.7%.

For `CN[C@H]1CC[C@@H](c2ccc(Cl)c(Cl)c2)c2ccccc21` [sertraline-hcl], the “normalized SmoIP GFP fluorescence” value came to 108%.

In the case of `C/C(=N\NC(=S)N1CCC1)c1ccccn1`, the “normalized SmoIP GFP fluorescence” value worked out at 207%.

The record behind these values is the supplement of paper PMC5662767.
